Reference: PubChem BioAssay (NCI)
About 79,000 compounds went through this panel and 15% of them were active in at least one assay; those are over-represented in the sample as a whole. Activity calls are given as the source filed them. No stated cut-off is given here; in the data, active means growth inhibition above about 70%; inactive means the rest.

What was measured:
[1] = NCI Yeast Anticancer Drug Screen. Data for the rad50EPP+ strain (AID 151);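 further: 0% = growth of vehicle-treated control cultures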; conditions: S. cerevisiae rad50 mutant strain, stronger effect = higher value
Summary of the method: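 Vehicle-normalised growth inhibition; rad50EPP+ yeast strain, altered in DNA damage repair, compound-treated.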

[2] = NCI Yeast Anticancer Drug Screen. Data for the mgt1 strain (AID 153); conditions: S. cerevisiae mgt1 mutant growth inhibition, stronger effect = higher value
Summary of the method: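 Vehicle-normalized growth inhibition is determined in mgt1 yeast, a strain selected for a defined alteration in DNA repair or cell cycle control.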

[3] = NCI Yeast Anticancer Drug Screen. Data for the rad50 strain (AID 155);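 further: 0% = growth of vehicle-only cultures of the same strain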; conditions: S. cerevisiae rad50 strain growth inhibition, stronger effect = higher value
Summary of the method: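 Readout: growth inhibition relative to vehicle-treated cultures. Compound exposure was carried out in a genetically defined yeast strain deficient in DNA damage repair.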

[4] = NCI Yeast Anticancer Drug Screen. Data for the mec2-1 strain (AID 157); conditions: S. cerevisiae mec2-1 strain, stronger effect = higher value
Summary of the method: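 Mutant yeast (mec2-1) grown with compound; growth inhibition relative to vehicle control reported.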

[5] = NCI Yeast Anticancer Drug Screen. Data for the rad14 strain (AID 159);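 further: 0% = growth of vehicle-treated control cultures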; conditions: S. cerevisiae rad14 strain growth inhibition, stronger effect = higher value
Summary of the method: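 Growth inhibition vs vehicle controls; genetically altered yeast strain (DNA damage repair defect) treated with test compounds.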

[6] = NCI Yeast Anticancer Drug Screen. Data for the sgs1 mgt1 strain (AID 161);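 further: 0% = growth of cultures given vehicle only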; conditions: S. cerevisiae sgs1 mgt1 strain, stronger effect = higher value
Summary of the method: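 Compounds are added to genetically altered yeast, and growth is compared with cultures given vehicle alone to give percent inhibition.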

[7] = NCI Yeast Anticancer Drug Screen. Data for the CLN2oe strain (AID 163);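 further: 0% = growth of vehicle-only control cultures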; conditions: S. cerevisiae CLN2oe strain, stronger effect = higher value
Summary of the method: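 Compounds are applied to yeast harbouring a defined cell-cycle control change; reduced growth compared with vehicle-treated controls gives the value.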

[8] = NCI Yeast Anticancer Drug Screen. Data for the cln2 rad14 strain (AID 165);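 further: 0% = growth equal to vehicle treated cultures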; conditions: S. cerevisiae cln2 rad14 strain, stronger effect = higher value
Summary of the method: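 Readout is yeast growth inhibition versus vehicle-treated controls, using a strain with cln2 and rad14 alterations exposed to compound.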

[9] = NCI Yeast Anticancer Drug Screen. Data for the bub3 strain (AID 167); conditions: S. cerevisiae bub3 mutant strain, stronger effect = higher value
Summary of the method: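 Readout: yeast growth inhibition, expressed relative to vehicle-only wells. The test organism is a mutant strain from a panel with lesions in DNA repair or checkpoint genes.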

[10] = NCI Yeast Anticancer Drug Screen. Data for the mlh1 strain (AID 171);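 further: 0% = growth of vehicle-treated control cultures of the same strain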; conditions: S. cerevisiae mlh1 strain growth inhibition, stronger effect = higher value
Summary of the method: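 Measured: yeast growth. Reference: vehicle-treated controls. Organism: strain with a defined alteration affecting DNA damage repair or cell cycle control, treated with compound.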

[11] = NCI Yeast Anticancer Drug Screen. Data for the sgs1 strain (AID 173);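 further: 0% = growth of vehicle-only control cultures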; conditions: S. cerevisiae sgs1 mutant, stronger effect = higher value
Summary of the method: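 Each compound was added to cultures of the altered yeast strain. Growth was recorded, and inhibition was derived by comparison with vehicle controls.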

[12] = NCI Yeast Anticancer Drug Screen. Data for the mlh1 rad18 strain (AID 175); conditions: S. cerevisiae mlh1 rad18 strain growth inhibition, stronger effect = higher value
Summary of the method: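 Genetically defined yeast (DNA repair-deficient) exposed to compounds; growth inhibition determined relative to vehicle.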

[13] = NCI Yeast Anticancer Drug Screen. Data for the rad18 strain (AID 177); conditions: S. cerevisiae rad18 mutant growth inhibition, stronger effect = higher value
Summary of the method: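 Vehicle-treated cultures served as the baseline for scoring compound-induced growth inhibition in DNA-repair-mutant yeast.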

[14] = NCI Yeast Anticancer Drug Screen. Data for the wt2 strain (AID 169);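 further: 0% = growth of vehicle-treated yeast cultures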; conditions: S. cerevisiae wt2 strain growth inhibition, stronger effect = higher value
Summary of the method: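 Against vehicle-treated controls, the growth of yeast exposed to each compound was compared, and the inhibition was recorded.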

[15] = at 5.0 µM (retest, dose inferred, filed as 0.5)
[16] = at 50.0 µM (retest, dose inferred, filed as 5.0)

Measured: growth inhibition

c1ccc(N/N=C2\CC(c3ccccc3)Oc3ccccc32)cc1 (stereo unspecified)
active: [3]; at 50.0 µM 71.2% | [5]; at 100.0 µM 72% | [6]; at 50.0 µM 74% | [12]; at 50.0 µM 72.5%
inactive: [1]; at 1.2 µM 19% | [1]; at 3.7 µM 33% | [1]; at 11.0 µM 47% | [1]; at 33.0 µM 64% | [1]; at 100.0 µM 50% | [2]; at 1.2 µM -3% | [2]; at 3.7 µM -1% | [2]; at 11.0 µM 6% | [2]; at 33.0 µM 11% | [2]; at 100.0 µM 22% | [3]; at 1.2 µM 4% | [3]; at 3.7 µM 11% | [3]; [15] 5% | [3]; at 11.0 µM 1% | [3]; at 33.0 µM 32% | [3]; [16] 8% | [3]; at 100.0 µM 28% | [4]; at 1.2 µM 1% | [4]; at 3.7 µM 4% | [4]; [15] -2% | [4]; at 11.0 µM 9% | [4]; at 33.0 µM 14% | [4]; [16] 23% | [4]; at 50.0 µM 31.4% | [4]; at 100.0 µM 13% | [5]; at 1.2 µM 0% | [5]; at 3.7 µM 4% | [5]; at 11.0 µM 10% | [5]; at 33.0 µM 52% | [6]; [15] -5% | [6]; [16] 26% | [7]; at 1.2 µM 0% | [7]; at 3.7 µM 1% | [7]; at 11.0 µM 1% | [7]; at 33.0 µM 12% | [7]; at 100.0 µM 17% | [8]; [15] -5% | [8]; [16] 4% | [8]; at 50.0 µM 30.6% | [9]; at 1.2 µM 1% | [9]; at 3.7 µM 4% | [9]; [15] -24% | [9]; at 11.0 µM 15% | [9]; at 33.0 µM 39% | [9]; [16] 27% | [9]; at 50.0 µM 53% | [9]; at 100.0 µM 39% | [10]; at 1.2 µM 1% | [10]; at 3.7 µM 0% | [10]; at 11.0 µM 4% | [10]; at 33.0 µM 6% | [10]; at 100.0 µM 3% | [11]; at 1.2 µM -1% | [11]; at 3.7 µM 0% | [11]; at 11.0 µM 5% | [11]; at 33.0 µM 18% | [11]; at 100.0 µM 24% | [12]; [15] -26% | [12]; [16] 50% | [13]; at 1.2 µM 6% | [13]; at 3.7 µM 14% | [13]; at 11.0 µM 20% | [13]; at 33.0 µM 33% | [13]; at 100.0 µM 49%

O=Cc1ccccc1B(O)O
inactive: [1]; at 1.2 µM 43% | [3]; at 1.2 µM 31% | [3]; [15] 48% | [4]; at 1.2 µM 2% | [4]; at 3.7 µM 25% | [4]; [15] -25% | [5]; at 1.2 µM 3% | [5]; at 3.7 µM 13% | [6]; [15] -25% | [7]; at 1.2 µM -4% | [7]; at 3.7 µM 11% | [8]; [15] -52% | [9]; at 1.2 µM -14% | [9]; at 3.7 µM -8% | [9]; [15] -83% | [14]; at 1.2 µM 0% | [14]; at 3.7 µM 1% | [10]; at 1.2 µM 8% | [10]; at 3.7 µM 14% | [11]; at 1.2 µM 18% | [11]; at 3.7 µM 66% | [12]; [15] -48% | [13]; at 1.2 µM 1% | [13]; at 3.7 µM 34%
active: [1]; at 3.7 µM 79% | [1]; at 11.0 µM 94% | [1]; at 33.0 µM 97% | [1]; at 100.0 µM 99% | [3]; at 3.7 µM 79% | [3]; at 11.0 µM 96% | [3]; at 33.0 µM 99% | [3]; [16] 95% | [3]; at 50.0 µM 98.8% | [3]; at 100.0 µM 99% | [4]; at 11.0 µM 97% | [4]; at 33.0 µM 99% | [4]; [16] 96% | [4]; at 50.0 µM 99.6% | [4]; at 100.0 µM 100% | [5]; at 11.0 µM 90% | [5]; at 33.0 µM 99% | [5]; at 100.0 µM 99% | [6]; [16] 95% | [6]; at 50.0 µM 98.9% | [7]; at 11.0 µM 84% | [7]; at 33.0 µM 98% | [7]; at 100.0 µM 99% | [8]; [16] 94% | [8]; at 50.0 µM 96.5% | [9]; at 11.0 µM 81% | [9]; at 33.0 µM 98% | [9]; [16] 95% | [9]; at 50.0 µM 99% | [9]; at 100.0 µM 99% | [14]; at 11.0 µM 77% | [14]; at 33.0 µM 100% | [14]; at 100.0 µM 99% | [10]; at 11.0 µM 86% | [10]; at 33.0 µM 99% | [10]; at 100.0 µM 99% | [11]; at 11.0 µM 96% | [11]; at 33.0 µM 99% | [11]; at 100.0 µM 99% | [12]; [16] 94% | [12]; at 50.0 µM 99.5% | [13]; at 11.0 µM 94% | [13]; at 33.0 µM 98% | [13]; at 100.0 µM 99%
